Screens deposited in PubChem BioAssay by several laboratories.
Sampled rows, rich in hits. Any-hit rate of the full collection: about 1.8%.
S1P2 ag = activates the human S1P2 receptor; S1P2-expressing cell line, agonist reporter read-out; actives 0.46% (n = 97,000); activation, % at 4.5 µM; O95136; in the data active means activation above about 16%;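 further: 0% = vehicle low control and 100% = maximal reference agonist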
GALR2 agonist = GALR2 (human) receptor agonism; O43603; activation, % (no concentration beside the values); AID 803; actives 0.48% (n = 140,000); GALR2-expressing cells, agonist activation read-out; in the data active means activation above about 5%, passing the limit was not always enough;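 further: 0% = vehicle buffer wells and 100% = reference agonist at full effect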
Target sequence (O43603 whole entry, looked up): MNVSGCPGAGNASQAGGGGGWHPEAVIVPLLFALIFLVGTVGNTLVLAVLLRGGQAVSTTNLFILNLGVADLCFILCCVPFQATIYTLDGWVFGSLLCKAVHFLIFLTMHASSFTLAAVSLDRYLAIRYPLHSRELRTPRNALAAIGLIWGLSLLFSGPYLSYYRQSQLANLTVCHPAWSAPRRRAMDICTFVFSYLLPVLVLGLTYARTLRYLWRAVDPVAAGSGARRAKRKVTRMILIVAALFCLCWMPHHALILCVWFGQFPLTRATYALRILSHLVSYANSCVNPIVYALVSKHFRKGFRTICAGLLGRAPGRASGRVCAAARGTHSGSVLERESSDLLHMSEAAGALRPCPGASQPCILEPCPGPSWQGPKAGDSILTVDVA
S1P2 blocker = antagonists of human S1P2 receptor; O95136; cell-based S1P2 antagonist assay, inhibition at 5 uM; inhibition, % at 5 µM; actives 0.21% (n = 97,000); AID 736; in the data active means inhibition above about 45%;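 further: CRE beta-lactamase reporter cells expressing human S1P2 stimulated with S1P; 0% = agonist at EC80 alone and 100% = agonist plus reference antagonist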
MRP-1 activ = activators of MRP-1; H69AR cells + doxorubicin, viability rescue, CellTiter-Glo; viability increase, % at 10 µM; actives 0.61% (n = 140,000); AID 799;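 active means viability gain under doxorubicin at or above a set limit, the compound median plus 3 SD, cut at about 4.7% in these data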;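 further: MRP-1 overexpressing cells given doxorubicin 25 µM after compound pretreatment; 18-22 h compound pretreatment then 72 h with doxorubicin before readout; 0% = doxorubicin-only wells and 100% = vehicle-treated cells without doxorubicin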
GALR2 blocker = GALR2 (human) receptor antagonism; O43603; inhibition, % at 4 µM; AID 828; actives 0.39% (n = 140,000); GALR2-expressing cells, antagonist mode;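 further: cells stimulated with galanin 1-16 at roughly its EC80; 0% = agonist challenge control and 100% = basal control without agonist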
MRP reversal = compounds reversing MRP-mediated drug resistance; H69AR cells + 2 uM doxorubicin, CellTiter-Glo, 72 h; differential viability (reversal), % at 10 µM; actives 0.04% (n = 85,000);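 active means viability drop by adding the cancer drug above about 55%, with treated viability meeting a 40% cutoff, limit read from the data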;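 further: viability without doxorubicin minus viability with 2 µM doxorubicin for each compound; larger differential means the compound sensitizes cells more to doxorubicin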
GALR2 ag confirm = GALR2 (human) agonism confirmed; shares compounds with GALR2 agonist; GALR2-expressing cells, agonist activation; actives 10% (n = 460); activation, % at 5.6 µM; AID 864; in the data active means activation above about 8.4%;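 further: 0% = buffer-only vehicle wells and 100% = full reference agonist response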
BLA act counter = activates beta-lactamase reporter in GALR2 agonist counterscreen | shares compounds with GALR2 agonist | CHO NFAT-bla reporter, beta-lactamase FRET activation | activation, % at 5.6 µM | actives 10% (n = 460) | AID 865;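 active means activation above the screen-wide mean activation plus 3 SD, cut at about 8% in these data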;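 further: 0% = DMSO with PBS wells and 100% = thapsigargin positive control wells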
GALR2 blk conf = confirmation of human galanin receptor 2 (GALR2) antagonists. shares compounds with GALR2 blocker. GALR2-expressing cells, antagonist mode, inhibition. inhibition, % at 4 µM. actives 60% (n = 480). AID 866;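 further: cells stimulated with galanin at about its EC80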
BLA inhib ctr = inhibits beta-lactamase reporter in GALR2 antagonist counterscreen | actives 36% (n = 480) | inhibition, % at 4.2 µM | AID 867 | shares compounds with GALR2 blocker | CHO NFAT-BLA reporter, beta-lactamase FRET, thapsigargin-stimulated;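 active means inhibition above the mean inhibition across tested compounds plus 3 SD, cut at about 27% in these data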;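 further: 0% = 500 nM thapsigargin stimulated wells and 100% = unstimulated BSA only wells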
Active calls of the source: *; . = no result given. Unless noted, no stated cut-off is given here; in the data, active means inhibition above about 27%; inactive means the rest.

SMILES	S1P2 ag	GALR2 agonist	S1P2 blocker	MRP-1 activ	GALR2 blocker	MRP reversal	others
COCCCNC(=O)c1c(NC(=O)c2ccco2)n(Cc2ccccc2)c2nc3ccccc3nc12	1	9	18	-4	5	-12	GALR2 ag confirm=2;BLA act counter=2
CC1CCC/C=C/C2CC(O)CC2C(O)/C=C/C(=O)O1 (stereo unspecified)	-1	-1	4	-4	46*	-2	GALR2 blk conf=62*;BLA inhib ctr=18
O=C(Nc1ccc(F)cc1)c1c(O)c2c(n(Cc3ccccc3)c1=O)CCCC2	.	-2	.	9.0*	1	.
COCCCn1c(N)c(C(=O)OCCOC)c2nc3ccccc3nc21	.	1	.	-1	8	3
COc1ccc(C(C)=O)cc1CC(C(=O)c1ccc(Br)cc1)N(C)C (stereo unspecified)	.	-1	.	-2	-9	.
Cc1nc2c(=O)n(C)c(=O)nc-2n(C)n1	10	5	96*	-8	100*	0	GALR2 blk conf=100*;BLA inhib ctr=100*
Cc1ccc(C2=NC(C)(C)N3C2C3c2ccc([N+](=O)[O-])cc2)cc1 (stereo unspecified)	.	10*	.	-2	2	.	GALR2 ag confirm=-1;BLA act counter=-2
O=C(c1cc2c(s1)CCCCCC2)N1CCC2(CC1)OCCO2	-2	-2	-5	-2	-6	7
CC1(C)C[C@H]2C=C(C=O)[C@]3(C=O)C[C@]3(C)[C@H]2C1	.	-2	.	-3	55*	.	GALR2 blk conf=92*;BLA inhib ctr=99*
CCCCCCn1c(=O)c(C(=O)Nc2ccncc2)c(O)c2ccccc21	.	.	.	.	.	-7
COC(=O)C1CN(C#N)N(c2ccc(Cl)cc2)C12c1ccccc1-c1ccccc12 (stereo unspecified)	-15	-3	79*	-8	78*	0	GALR2 blk conf=87*;BLA inhib ctr=92*
COc1cc(CN2CCN(c3cc(C)ccc3C)CC2)ccc1O	-7	49*	1	-2	7	2	GALR2 ag confirm=-1;BLA act counter=-2
O=C1CC(c2ccccc2)CC(O)=C1C=NCCN1CCN(C(=O)Cc2ccccc2)CC1 (stereo unspecified)	1	-1	-11	0	1	-8
O=C(c1ccccc1)C(CN1CCCC1)c1ccccc1 (stereo unspecified)	.	1	.	-5	30*	.	GALR2 blk conf=29*;BLA inhib ctr=25
CN1/C(=C\C=Nc2ccccc2)C(C)(C)c2ccccc21	-6	-2	0	-5	1	.
CN1/C(=C\C=C\C2=[N+](C)c3ccc4ccccc4c3C2(C)C)C(C)(C)c2ccccc21	-5	1	95*	-6	-51	0
c1ccc(CNCCc2ccc3c(c2)OCO3)nc1	0	-3	-11	-4	-8	-1
CCCCNC(=O)c1c(N)n(CCCOC)c2nc3ccccc3nc12	.	9.4*	.	-5	-15	.	GALR2 ag confirm=4;BLA act counter=14*
COc1ccc(C(c2c(O)c3ccccc3oc2=O)c2c(C)n(C)n(-c3ccccc3)c2=O)cc1 (stereo unspecified)	.	-1	.	-2	-1	.
CCCNC(=O)c1c(N)n(Cc2ccco2)c2nc3ccccc3nc12	13	18*	-24	-3	-8	-26	GALR2 ag confirm=5;BLA act counter=11*
CCOC(=O)c1c(NS(=O)(=O)c2ccccc2)n(CCCOC)c2nc3ccccc3nc12	.	-1	.	-2	-2	.
O=[N+]([O-])c1ccc(C2[C@H]3C(c4ccccc4)=NC4(CCCC4)N23)cc1 (stereo partly specified)	.	0	.	-1	-13	.
NC(=O)c1c(NC(=O)c2ccc(S(=O)(=O)N(CCCl)CCCl)cc2)sc2c1CCCCC2	.	-1	.	-5	7	.
